Compounds with a hit are over-represented: about 10% of the library has one in this group of screens.
HP1b chromo inh = HTS for Inhibitors of HP1-beta Chromodomain Interactions with Methylated Histone Tails. AID 540317, 2011. AlphaScreen HP1-beta / biotin-H3K9me3 peptide binding. Chromobox protein homolog 1 (Homo sapiens), P83916. actives 0.56% (n = 390,000). Potency, µM (series often up to 114 µM), inactives show top-dose activity change, negative = inhibition, actives largely listed as inhibitors; note: nearly all actives have a fitted effect of over 70% in size
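AlphaScreen: HP1-beta (50 nM) preformed 30 min with biotin-H3(1-18)K9me3 peptide (50 nM) in PBS pH 7.4, 0.01% Tween-20. Compound added for 30 min at RT, then streptavidin donor/nickel chelate acceptor beads (10 ug/mL) for 30 min.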
JMJD2A Tudor inh = qHTS Assay for Inhibitors of JMJD2A-Tudor Domain. Potency, µM (series often up to 114 µM), for the others: top-dose activity change, negative = inhibition, actives largely listed as inhibitors. AID 504339, 2011. AlphaScreen JMJD2A-Tudor / H3K4me3 peptide binding. actives 4.4% (n = 390,000); note: % is set by controls: 0 for no effect and ±100 for the full control effect; nearly all actives have a fitted effect of over 50% in size
G9a inh = qHTS Assay for Inhibitors of Histone Lysine Methyltransferase G9a; G9a H3K9 monomethylation, AlphaScreen, 2 h; actives 8.8% (n = 350,000); Potency, µM (top dose mostly 102 µM), without a hit: at the highest dose activity, negative = inhibition, usual class: inhibitors; Histone-lysine N-methyltransferase EHMT2 (Homo sapiens), Q96KQ7; note: % is set by controls: 0 for no effect and ±100 for the full control effect; nearly all actives have a fitted effect of over 75% in size
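G9a (20 nM) preincubated 15 min RT with compounds, then 500 nM biotinylated H3K9 peptide and 20 uM SAM added; 2 h RT reaction. Monomethyl-H3K9 product detected by AlphaScreen with anti-H3K9me1 antibody, streptavidin donor and anti-rabbit IgG acceptor beads.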
BAZ2B block = qHTS Assay for Inhibitors of BAZ2B; actives 4.4% (n = 360,000); Bromodomain adjacent to zinc finger domain protein 2B (Homo sapiens), Q9UIF8; Potency, µM (highest dose often 114 µM), without a hit: top-dose activity change, negative = inhibition, most hits filed as inhibitors; AlphaScreen BAZ2B-H3K14Ac peptide displacement; note: % is set by controls: 0 for no effect and ±100 for the full control effect; nearly all actives have a fitted effect of over 60% in size
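AlphaScreen luminescence quantifies BAZ2B engagement of H3K14Ac peptide; the protein and biotinylated peptide are both at 50 nM final, buffer PBS pH 7.4 with 0.01% Tween-20, all steps at room temperature.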
GLS inh = qHTS for Inhibitors of Glutaminase (GLS) | Glutaminase kidney isoform, mitochondrial (Homo sapiens), O94925 | GLS enzymatic activity, qHTS titration | Potency, µM (top dose mostly 45.5 µM), without a hit: at the top dose activity change, negative = inhibition, actives largely listed as inhibitors | actives 0.21% (n = 410,000) | AID 624170, 2012; note: % is set by controls: 0 for no effect and ±100 for the full control effect
Target sequence (O94925 whole entry, looked up, canonical isoform): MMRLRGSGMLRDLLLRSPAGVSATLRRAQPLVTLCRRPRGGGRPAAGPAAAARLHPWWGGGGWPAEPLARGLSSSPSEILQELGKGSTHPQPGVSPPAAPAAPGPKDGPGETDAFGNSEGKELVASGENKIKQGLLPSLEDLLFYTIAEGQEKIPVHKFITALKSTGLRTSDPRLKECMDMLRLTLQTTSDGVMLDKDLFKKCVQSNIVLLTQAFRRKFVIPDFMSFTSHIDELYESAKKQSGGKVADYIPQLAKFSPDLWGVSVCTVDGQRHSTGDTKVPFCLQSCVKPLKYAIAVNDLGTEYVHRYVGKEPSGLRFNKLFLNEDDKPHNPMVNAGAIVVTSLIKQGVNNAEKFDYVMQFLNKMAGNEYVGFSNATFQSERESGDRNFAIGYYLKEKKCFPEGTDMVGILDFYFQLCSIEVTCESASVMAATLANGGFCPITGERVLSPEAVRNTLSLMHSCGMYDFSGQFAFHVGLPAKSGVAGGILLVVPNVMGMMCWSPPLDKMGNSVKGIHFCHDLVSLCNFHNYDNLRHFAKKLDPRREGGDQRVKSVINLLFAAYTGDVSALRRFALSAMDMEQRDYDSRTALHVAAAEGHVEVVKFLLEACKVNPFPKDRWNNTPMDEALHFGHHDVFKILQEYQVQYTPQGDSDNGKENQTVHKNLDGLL
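Compounds were pin-transferred onto hKGA, after which L-glutamine (1 mM solution) and a detection mix of glutamate oxidase, HRP and Amplex Red were added. Initial and 30 min RT fluorescence reads were collected.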
An asterisk follows results filed as active; ! = not active in a repeat; [ ] = remark or other dose. Calls come from the whole dose curve; as a rule, active = well fitted curve in the direction sought with a large enough effect; inconclusive = small, poorly fitted or top-dose-only effect, or another doubt; inactive = no such curve, though single readings can be large; an effect the other way counts as inactive or inconclusive. Potency is the fitted concentration of half-maximal effect.

Screening CSc1ccc(C(=O)C2CCCN(Cc3cc4ccccc4[nH]3)C2)cc1 (centres undefined) returned HP1b chromo inh inconclusive, JMJD2A Tudor inh 11.2µM*, G9a inh 15.8µM*, BAZ2B block 20µM* and GLS inh -0.9%.
`CC1=CC(C)CC(C)OC(=O)CC(c2ccc(O)cc2)NC(=O)C(Cc2c(Br)[nH]c3ccccc23)N(C)C(=O)C(C)NC(=O)C(C)C1` (centres undefined) gave HP1b chromo inh 1.5%, JMJD2A Tudor inh -35.4% and GLS inh 0.2%.
CSc1ccc(CN2CCN(C(=O)Cc3ccccc3)CC2)cc1 was read as HP1b chromo inh inconclusive, JMJD2A Tudor inh 20µM* and GLS inh 0.3%.
`COc1ccc(CCNCc2cc(OC)cc(OC)c2)cc1` gave GLS inh 2.2%.
Screening Cc1ccc2c(c1)Oc1ccccc1N=C2 returned GLS inh 0.8%.
Screening Cc1ccc2c(c1)=C/C(=C\c1c(O)[nH]c(=S)[nH]c1=O)C(=O)N=2 returned G9a inh 3.55µM* and BAZ2B block inconclusive.
`CCN(CC)C(=O)N[C@@H]1C=C2c3cccc4[nH]cc(c34)C[C@H]2N(C)C1` gave G9a inh inconclusive and GLS inh 6.1%.
For CCC(=O)OC1(c2ccccc2)CCN(C)CC1 the results were GLS inh -2.4%[99.4 µM].
For C#C[C@]1(O)CC[C@H]2[C@@H]3CCC4=CC(=O)CCC4(C)[C@H]3CCC21C (some centres undefined) the results were G9a inh -29.7%[59 µM] and GLS inh 1.8%.
`O=C(O)Cn1cc(/C=C2\C(=O)NC(=O)N(c3ccc(Cl)cc3)C2=O)c2ccccc21` gave HP1b chromo inh 29.2%, JMJD2A Tudor inh -20.4%, G9a inh inconclusive, BAZ2B block inconclusive and GLS inh -8.6%.
Screening O=c1[nH]c(=S)n(Cc2ccco2)c(O)c1C=NCc1cccs1 returned HP1b chromo inh inconclusive, JMJD2A Tudor inh inconclusive, G9a inh 3.55µM*, BAZ2B block 5.01µM* and GLS inh 14.8%.
`CC(C)C(Br)C(=O)NC(N)=O` (centres undefined) gave G9a inh 7.5%[59 µM] and GLS inh 6.3%.
Cc1cc(OCC(=O)Nc2c(C)n(C)n(-c3ccccc3)c2=O)c2c3c(c(=O)oc2c1)CCC3 was read as G9a inh -40.0% and BAZ2B block 5.1%.
CCN1C[C@]2(COC(=O)c3ccccc3N3C(=O)CC(C)C3=O)CC[C@H](OC)[C@@]34C5C[C@@H]6[C@@H](OC)C[C@@](O)(C5[C@H]6OC)[C@](O)([C@@H](OC)C23)[C@@H]14 (some centres undefined) was read as G9a inh 28.2%[59 µM].
Cc1ccc(C2N(c3cc(C)on3)C(=O)C3CCCN32)cc1 (centres undefined) was read as HP1b chromo inh 25.4%, JMJD2A Tudor inh -30.5%[57.1 µM], G9a inh 35.5µM*, BAZ2B block -34.6% and GLS inh 0.1%.
Screening [O-]C1=N/[N+](=C/c2ccc(Cl)cc2)CC1 returned HP1b chromo inh 25.5%, JMJD2A Tudor inh -10.3%, G9a inh 8.91µM*, BAZ2B block 11.1% and GLS inh 38.3%.
For COc1ccc(Cc2nccc3cc(OC)c(OC)cc23)cc1OC the results were HP1b chromo inh -4.2%, JMJD2A Tudor inh -19.4%, G9a inh 5.62µM*!, BAZ2B block inconclusive and GLS inh -16.2%.
`CCC(=O)Nc1cc(C(=O)O)ccc1S(=O)(=O)c1ccc(C)cc1` gave HP1b chromo inh 7.9%, JMJD2A Tudor inh inconclusive, G9a inh 44.7µM*, BAZ2B block inconclusive and GLS inh 171.8%.
For O=C(Cc1ccccc1)N1CCN(Cc2cccnc2)CC1 the results were HP1b chromo inh -44.9%, JMJD2A Tudor inh 4.47µM*, G9a inh 6.31µM*, BAZ2B block 31.6µM* and GLS inh 0.3%.
`CNCC(O)c1cccc(OC(=O)c2ccccc2C)c1` (centres undefined) gave HP1b chromo inh 53.7%, JMJD2A Tudor inh 26.0%[11.4 µM], G9a inh 56.2µM*, BAZ2B block -0.9% and GLS inh -20.5%.
For CNC(=O)OCc1n(C)cc[n+]1C the results were HP1b chromo inh 9.8%, JMJD2A Tudor inh -3.4%, G9a inh 6.31µM*, BAZ2B block inconclusive and GLS inh 9.9%.
Screening CC(C)(OOC1(c2ccccc2)NC(=O)c2ccccc21)c1ccccc1 (centres undefined) returned GLS inh -15.7%.
Screening CCCN1C[C@H](C)N([C@H](c2ccc(C(=O)N(CC)CC)cc2)c2cccc(OC)c2)C[C@H]1C returned G9a inh 7.1%[59 µM].
Cc1cccc(Cc2cnc(NC(=O)c3ccc4c(c3)CC(c3ccccc3)OC4=O)s2)c1 (centres undefined) was read as HP1b chromo inh 61.6%, JMJD2A Tudor inh 6.9%, G9a inh 6.3%[59 µM], BAZ2B block 0.5% and GLS inh -5.2%.
O=C(Nc1ccon1)c1cccn(Cc2cccc([N+](=O)[O-])c2)c1=O was read as HP1b chromo inh 51.7%, JMJD2A Tudor inh -23.1%, G9a inh -5.1%[59 µM], BAZ2B block -1.2% and GLS inh -18.8%.
For Oc1ccc2c3c1O[C@H]1c4[nH]c5c(c4C[C@@]4(O)[C@@H](C2)N(CC2CC2)CC[C@]314)C[C@@]1(O)[C@H]2Cc3ccc(O)c4c3[C@@]1(CCN2CC1CC1)[C@H]5O4 the results were G9a inh 14.1µM*.
`Cc1cccc(CN2CCN(C(=O)Cc3ccccc3)CC2)c1` gave HP1b chromo inh inconclusive, JMJD2A Tudor inh 6.31µM*, G9a inh 28.2µM*, BAZ2B block 79.4µM* and GLS inh -6.9%.
`CN1CCC(O)(c2cccs2)C(C(=O)c2cccs2)C1` (centres undefined) gave HP1b chromo inh 6.2%, JMJD2A Tudor inh -17.6%, G9a inh 25.1µM*, BAZ2B block -17.8% and GLS inh -0.3%.

High-throughput results: PubChem BioAssay, National Center for Advancing Translational Sciences (NCATS)
